A word on the AC50: it is the concentration at which the activity in the assay is half-maximal.

Values joined by “and” are separate entries in the source; they are usually repeats but may differ in a detail not shown here. Identical values can stand only once. Inconclusive results are not listed. Active and inactive are the calls of the source. How the source made its calls: active means hit-call score of the fitted dose curve at least 0.9, where 1 is the maximum; inconclusive means response in the unintended direction; inactive means score below 0.9.

The values below come from PubChem BioAssay (EPA / NIEHS).

Nuclear receptor subfamily 1 group I member 2 (Homo sapiens), sequence (O75469 whole entry, looked up): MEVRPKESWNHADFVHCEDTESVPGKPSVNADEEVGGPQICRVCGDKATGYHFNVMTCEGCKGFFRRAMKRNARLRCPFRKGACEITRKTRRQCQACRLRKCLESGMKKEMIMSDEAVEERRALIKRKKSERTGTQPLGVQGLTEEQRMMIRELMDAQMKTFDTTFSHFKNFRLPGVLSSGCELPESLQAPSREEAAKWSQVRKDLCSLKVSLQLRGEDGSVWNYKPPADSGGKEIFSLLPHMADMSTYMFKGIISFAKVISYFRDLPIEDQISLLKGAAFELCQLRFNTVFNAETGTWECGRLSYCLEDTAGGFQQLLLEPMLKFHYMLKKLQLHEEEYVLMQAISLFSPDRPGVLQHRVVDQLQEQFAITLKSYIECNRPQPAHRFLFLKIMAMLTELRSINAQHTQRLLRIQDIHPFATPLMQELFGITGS
guinea pig Sigma Receptor, Non-selective Binding, SIGMAR1 (gene 100135589), sequence (Q60492 whole entry, looked up): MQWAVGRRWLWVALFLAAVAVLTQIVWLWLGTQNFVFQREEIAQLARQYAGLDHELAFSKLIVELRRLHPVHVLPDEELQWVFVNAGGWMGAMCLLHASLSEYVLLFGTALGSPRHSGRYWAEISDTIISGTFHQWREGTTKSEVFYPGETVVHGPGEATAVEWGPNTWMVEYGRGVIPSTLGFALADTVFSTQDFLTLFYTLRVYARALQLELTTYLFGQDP
Glucocorticoid receptor (Homo sapiens), sequence (P04150 whole entry, looked up): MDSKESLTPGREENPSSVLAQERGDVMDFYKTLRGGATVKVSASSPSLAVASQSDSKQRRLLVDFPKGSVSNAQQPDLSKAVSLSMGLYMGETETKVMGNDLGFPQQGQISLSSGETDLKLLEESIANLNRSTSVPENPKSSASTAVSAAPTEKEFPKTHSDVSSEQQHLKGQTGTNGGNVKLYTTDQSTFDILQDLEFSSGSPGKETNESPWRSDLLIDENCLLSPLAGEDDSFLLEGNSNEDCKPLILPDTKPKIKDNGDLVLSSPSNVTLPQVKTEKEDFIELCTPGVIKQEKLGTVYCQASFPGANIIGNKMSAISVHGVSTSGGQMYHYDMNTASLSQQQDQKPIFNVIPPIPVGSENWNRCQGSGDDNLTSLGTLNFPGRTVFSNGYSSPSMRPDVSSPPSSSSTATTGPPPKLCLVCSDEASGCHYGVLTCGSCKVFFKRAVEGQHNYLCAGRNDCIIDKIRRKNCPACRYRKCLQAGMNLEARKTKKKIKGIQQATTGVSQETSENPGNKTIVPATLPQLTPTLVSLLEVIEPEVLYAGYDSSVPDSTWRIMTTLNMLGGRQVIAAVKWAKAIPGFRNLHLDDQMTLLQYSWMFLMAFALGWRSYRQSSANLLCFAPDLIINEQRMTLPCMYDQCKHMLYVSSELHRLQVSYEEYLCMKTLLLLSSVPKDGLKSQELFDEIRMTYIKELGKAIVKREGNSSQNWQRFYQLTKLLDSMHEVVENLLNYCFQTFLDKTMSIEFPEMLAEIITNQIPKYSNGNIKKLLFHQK
rat Androgen Receptor (AR), Ar (gene 24208), sequence (P15207 whole entry, looked up): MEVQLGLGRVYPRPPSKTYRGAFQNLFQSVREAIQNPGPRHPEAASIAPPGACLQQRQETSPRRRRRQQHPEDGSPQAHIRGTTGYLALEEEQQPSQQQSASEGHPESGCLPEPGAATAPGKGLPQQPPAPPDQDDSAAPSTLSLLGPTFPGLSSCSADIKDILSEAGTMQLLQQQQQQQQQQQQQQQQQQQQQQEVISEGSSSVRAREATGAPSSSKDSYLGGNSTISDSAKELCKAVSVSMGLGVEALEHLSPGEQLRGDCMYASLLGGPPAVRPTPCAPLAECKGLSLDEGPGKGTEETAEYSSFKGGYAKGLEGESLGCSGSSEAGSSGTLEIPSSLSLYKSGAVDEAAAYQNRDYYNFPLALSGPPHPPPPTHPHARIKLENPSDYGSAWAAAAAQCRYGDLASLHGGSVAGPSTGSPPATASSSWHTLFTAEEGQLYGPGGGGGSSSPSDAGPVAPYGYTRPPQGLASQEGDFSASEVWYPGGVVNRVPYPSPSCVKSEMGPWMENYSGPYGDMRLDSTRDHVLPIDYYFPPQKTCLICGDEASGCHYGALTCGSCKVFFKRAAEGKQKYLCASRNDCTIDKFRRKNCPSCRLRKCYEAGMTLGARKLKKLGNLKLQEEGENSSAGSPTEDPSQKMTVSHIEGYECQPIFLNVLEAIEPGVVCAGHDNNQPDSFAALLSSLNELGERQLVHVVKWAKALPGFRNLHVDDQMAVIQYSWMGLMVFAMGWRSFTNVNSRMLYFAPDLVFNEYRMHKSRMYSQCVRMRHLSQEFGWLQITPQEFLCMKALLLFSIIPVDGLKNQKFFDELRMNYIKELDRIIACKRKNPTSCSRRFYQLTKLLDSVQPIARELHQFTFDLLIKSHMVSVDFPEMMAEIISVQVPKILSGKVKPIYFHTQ
rat Serotonin Transporter (SERT), Slc6a4 (gene 25553), sequence (P31652 whole entry, looked up): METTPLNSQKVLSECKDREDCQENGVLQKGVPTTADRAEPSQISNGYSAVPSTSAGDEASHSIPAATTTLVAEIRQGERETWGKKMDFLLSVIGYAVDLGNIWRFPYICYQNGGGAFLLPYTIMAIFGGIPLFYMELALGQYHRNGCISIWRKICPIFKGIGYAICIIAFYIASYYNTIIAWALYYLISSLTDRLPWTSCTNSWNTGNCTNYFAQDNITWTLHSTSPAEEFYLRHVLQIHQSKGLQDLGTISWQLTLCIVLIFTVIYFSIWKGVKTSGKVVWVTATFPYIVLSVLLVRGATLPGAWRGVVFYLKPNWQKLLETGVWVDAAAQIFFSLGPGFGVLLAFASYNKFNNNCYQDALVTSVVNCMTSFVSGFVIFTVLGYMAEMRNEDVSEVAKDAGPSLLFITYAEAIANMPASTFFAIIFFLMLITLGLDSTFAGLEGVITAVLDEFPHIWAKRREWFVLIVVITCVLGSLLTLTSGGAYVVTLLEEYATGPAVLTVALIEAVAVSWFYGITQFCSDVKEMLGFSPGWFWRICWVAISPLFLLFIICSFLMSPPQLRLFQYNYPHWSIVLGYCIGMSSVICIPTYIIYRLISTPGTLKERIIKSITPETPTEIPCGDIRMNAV

One assay has as its target Glucocorticoid receptor (Homo sapiens) (UniProt P04150). Briefly: NVS_NR_hGR: NovaScreen (NVS) Nuclear Receptor Binding Assay for human Glucocorticoid Receptor (GR) (AID 2283363). As to the method: NVS_NR_hGR is a biochemical, single-readout assay that uses extracted gene-proteins in a cell-free assay. Measurements were taken 16 hours after chemical dosing in a 96-well plate.NVS_NR_hGR is one of one assay component(s) measured or calculated from the NVS_NR_hGR assay. It is designed to make measurements of radioligand binding, a form of binding reporter, as detected with scintillation counting signals by Filter-based radiodetection technology.Data from the assay component NVS_NR_hGR was analyzed into 1 assay endpoint. This assay endpoint, NVS_NR_hGR, was analyzed in the positive analysis fitting direction relative to DMSO as the negative control and baseline of activity. Using a type of binding reporter, loss-of-signal activity can be used to understand changes in the binding as they relate to the gene NR3C1. Furthermore, this assay endpoint can be referred to as a primary readout, because the performed assay has only produced 1 assay endpoint. To generalize the intended target to other relatable targets, this assay endpoint is annotated to the nuclear receptor intended target family, where the subfamily is steroidal.
Binding assays used specific radioligands (tritiated, iodinated) with non-radioactive competitive displacement ligands in agonist or antagonist protocols (as indicated) and various reference compounds and inhibitors to titrate specific binding to receptors and transporters. Most enzyme assays (CYPs, kinases, phosphatases, proteases, HDACs) used recombinant protein and specific substrates (fluorescence mostly, some colorimetric and radioactive) and inhibitors, followed by a biochemical separation of substrate and product. All assays for the biochemical HTS were initially run in duplicate at a single concentration (10 uM for CYP450 assays and […] uM for all others). […] Each assay was run with positive and negative controls, and concurrent controls on every plate. The follow-up (secondary) screen tested active chemical-pairs in concentration series, as well as a few additional assays not tested in the primary screen, some selected negative inactives, and several cases re-run in the concentration series for confirmatory purposes.
Consider `CCCCC(CC)COP(=O)(OCC(CC)CCCC)OCC(CC)CCCC` (stereo not given), for which the compound was called inactive.
Same read-out and setting: to `Cc1cc(Cc2ccc(N)c(C)c2)ccc1N` belongs “inactive”.
Still for that read-out and setting: to `CCCCc1nc2cccnc2n1Cc1ccc(-c2ccccc2-c2nnn[nH]2)cc1` belongs “inactive”.
On to `CCCCCCCCCCCCCCOS(=O)(=O)O`, for which the AC50 is 2.14 µM (active).
As to `S=c1[nH]c2ccccc2s1`, the result was inactive.
`O=Cc1ccccc1C=O`: the AC50 was 6.78 µM (active).
Turning to `CCCCOC(=O)CCCCC(=O)OCCCC`, the compound was called inactive.

The next assay addresses Nuclear receptor subfamily 1 group I member 2 (Homo sapiens) (UniProt O75469). Briefly: NVS_NR_hPXR: NovaScreen (NVS) Nuclear Receptor Binding Assay for human Pregnane X Receptor (PXR) (AID 2283365).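 Further: a drop in FRET signal versus DMSO baseline means the compound binds.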 In outline:
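Read-out: TR-FRET, human PXR, 2 h post-dosing, cell-free. Loss of signal vs DMSO taken as binding activity; […] uM primary, concentration series secondary.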
`O=C1c2c(O)cccc2Cc2cccc(O)c21`: the outcome was inactive.
Still for that read-out and setting: to `CC(=O)CC(c1ccccc1)c1c(O)c2ccccc2oc1=O` (stereo not given) belongs “inactive”; to `CC(=O)[C@@]1(O)CC[C@H]2[C@@H]3CCC4=CC(=O)CC[C@]4(C)[C@H]3CC[C@@]21C`, “inactive”; to `CC(=O)O[C@]1(C(C)=O)CC[C@H]2[C@@H]3C=C(Cl)C4=CC(=O)[C@@H]5C[C@@H]5[C@]4(C)[C@H]3CC[C@@]21C`, “inactive”.
Same read-out and setting: to `CSc1ccc(Oc2ccc(S(N)(=O)=O)cc2CN(C)C)cc1C` belongs “inactive”.
The same measure, in the same setting: the value for `CC(C)(C)c1ccccc1` was “inactive”.
As for `COc1ccc(OC(F)(F)F)cc1CN[C@H]1CCCN[C@H]1c1ccccc1`, the AC50 is 7.41 µM (active).
For the compound `CCCCCCCCCCCCCCOS(=O)(=O)O`, the AC50 was 7.25 µM (active).
Take `CN(C)C(=O)NC1(c2ccccc2)CCN(CC[C@@]2(c3ccc(F)c(F)c3)CN(C(=O)c3ccccc3)CCO2)CC1`: the call was inactive.
On to `CCN(CC)CCOc1ccc(C(=C(Cl)c2ccccc2)c2ccccc2)cc1`, for which the AC50 is 3.15 µM (active) and 3.46 µM (active) and 3.72 µM (active).
As for `O=C1NC(=O)C(c2ccccc2)(c2ccccc2)N1`, the outcome was inactive.
As to `CC(C)OC(=O)C(C)(C)Oc1ccc(C(=O)c2ccc(Cl)cc2)cc1`, the AC50 is 41.2 µM (active).
As for `COc1ccc(C(=O)Nc2nc3ccccc3c(NCc3ccccc3)c2C#N)cc1`, the compound was called inactive.

In another assay the target is rat Androgen Receptor (AR), Ar (gene 24208) (UniProt P15207). Briefly: NVS_NR_rAR: NovaScreen (NVS) Nuclear Receptor Binding Assay for rat Androgen Receptor (AR) (AID 2283366). Summed up:
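Cell-free radioligand binding on extracts of prostate from testosterone-pretreated rats, read by filter-based scintillation counting 18 h after dosing. Loss of bound signal fitted positively versus DMSO; primary screen in duplicate at 25 uM, actives followed up in concentration series.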
As to `O=C1OC(c2ccc(O)cc2)(c2ccc(O)cc2)c2ccccc21`, the AC50 is 6.69 µM (active).
The same measure, in the same setting: the value for `CCN(CC)CCOc1ccc(C(=C(Cl)c2ccccc2)c2ccccc2)cc1` was 2.68 µM (active) [middle of 4 runs].
Regarding `Cc1c(C)c2c(c(C)c1O)CCC(C)(COc1ccc(CC3SC(=O)NC3=O)cc1)O2` (stereo not given), the outcome was inactive.
The same measure, in the same setting: the value for `Cc1ccc(-c2cc(C(F)(F)F)nn2-c2ccc(S(N)(=O)=O)cc2)cc1` was “inactive”.

For another assay, the target named is guinea pig Sigma Receptor, Non-selective Binding, SIGMAR1 (gene 100135589) (UniProt Q60492). Briefly: NVS_OR_gSIGMA_NonSelective: NovaScreen (NVS) Nuclear Receptor Binding Assay for guinea pig Sigma Receptor, Non-selective Binding (AID 2283367). Summed up:
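gp brain membr., radioligand displacement, 1 h, filtration + scint. counting; DMSO = baseline; […] uM x2 primary, conc.-response confirm.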
As for `CCc1nc(N)nc(N)c1-c1ccc(Cl)cc1`, the AC50 is 2.45 µM (active).
On the same count and under the same terms, the value for `CSc1ccc(Oc2ccc(S(N)(=O)=O)cc2CN(C)C)cc1C` was 12.8 µM (active).
`COc1ccc(OC(F)(F)F)cc1CN[C@H]1CCCN[C@H]1c1ccccc1`: the AC50 is 15.8 µM (active).
Turning to `CCCCCCCCCC[N+](C)(C)[O-]`, the AC50 was 3.09 µM (active).
The same measure, in the same setting: the value for `CCN(CC)CCOc1ccc(C(=C(Cl)c2ccccc2)c2ccccc2)cc1` was 2.13 µM (active).
As for `Cc1c(C)c2c(c(C)c1O)CCC(C)(COc1ccc(CC3SC(=O)NC3=O)cc1)O2` (stereo not given), the AC50 was 35 µM (active).

The subject of another assay is guinea pig Dopamine Transporter (DAT), gene 100714898. Briefly: NVS_TR_gDAT: NovaScreen (NVS) Transporter Assay for guinea pig Dopamine Transporter (DAT) (AID 2283369).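 Further: active compounds lower bound radioligand signal relative to DMSO.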 Summed up: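 Primary pass: duplicate wells at 25 uM, threshold e.g. 30% inhibition. Follow-up: singleton concentration-response, highest 50 uM. Radioligand binding on guinea pig striatal membranes, 2 h, filtration scintillation detection.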
Consider `CCCCC(CC)COP(=O)(OCC(CC)CCCC)OCC(CC)CCCC` (stereo not given), for which the call was inactive.
In the case of `CCc1nc(N)nc(N)c1-c1ccc(Cl)cc1`, the AC50 is 1.18 µM (active).
Same read-out and setting: to `CSc1ccc(Oc2ccc(S(N)(=O)=O)cc2CN(C)C)cc1C` belongs 7.61 µM (active); to `COc1ccc(OC(F)(F)F)cc1CN[C@H]1CCCN[C@H]1c1ccccc1`, 11.9 µM (active); to `CCN(CC)CCOc1ccc(C(=C(Cl)c2ccccc2)c2ccccc2)cc1`, 3.83 µM (active).

The target of a further assay is Peroxisome proliferator-activated receptor gamma (Homo sapiens) (UniProt P37231). Briefly: NVS_NR_hPPARg: NovaScreen (NVS) Nuclear Receptor Binding Assay for human Peroxisome Proliferator-activated Receptor gamma (PPARg) (AID 2283370). In outline: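 Extracted receptor protein, cell-free; compound incubated 2 h then fluorescence polarization read. Baseline: DMSO. Actives from […] uM duplicate screen re-run across concentrations.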
Peroxisome proliferator-activated receptor gamma (Homo sapiens), sequence (P37231 whole entry, looked up): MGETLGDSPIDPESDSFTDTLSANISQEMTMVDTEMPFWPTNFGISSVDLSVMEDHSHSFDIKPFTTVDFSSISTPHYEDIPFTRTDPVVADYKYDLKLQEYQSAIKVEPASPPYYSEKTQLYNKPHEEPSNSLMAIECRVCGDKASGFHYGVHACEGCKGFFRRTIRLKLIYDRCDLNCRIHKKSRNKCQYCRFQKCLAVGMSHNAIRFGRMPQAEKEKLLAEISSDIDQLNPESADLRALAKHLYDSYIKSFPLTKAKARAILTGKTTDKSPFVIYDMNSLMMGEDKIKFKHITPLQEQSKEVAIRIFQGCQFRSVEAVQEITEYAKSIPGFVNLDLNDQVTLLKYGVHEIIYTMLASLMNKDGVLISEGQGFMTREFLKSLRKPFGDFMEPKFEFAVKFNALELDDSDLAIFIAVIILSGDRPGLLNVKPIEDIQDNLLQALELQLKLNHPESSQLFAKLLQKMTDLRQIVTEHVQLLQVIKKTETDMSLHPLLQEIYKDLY
With `CCCCC(CC)COP(=O)(OCC(CC)CCCC)OCC(CC)CCCC` (stereo not given), the result was inactive.
On the same count and under the same terms, the value for `CCc1nc(N)nc(N)c1-c1ccc(Cl)cc1` was “inactive”.
For the compound `CCCCc1nc2cccnc2n1Cc1ccc(-c2ccccc2-c2nnn[nH]2)cc1`, the AC50 is 4.96 µM (active).
The same measure, in the same setting: the value for `CCCCCCCCCCCCCCOS(=O)(=O)O` was 1.78 µM (active).
Consider `CN(C)C(=O)NC1(c2ccccc2)CCN(CC[C@@]2(c3ccc(F)c(F)c3)CN(C(=O)c3ccccc3)CCO2)CC1`, for which the call was inactive.
Still for that read-out and setting: to `S=c1[nH]c2ccccc2s1` belongs “inactive”.

Another assay deals with rat Norepinephrine Transporter (NET), gene 83511. Briefly: NVS_TR_rNET: NovaScreen (NVS) Transporter Assay for rat Norepinephrine Transporter (NET) (AID 2283373). In outline: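 Rat forebrain membranes; radioligand binding measured by filter-based scintillation counting 1 hour after dosing. Loss of specific binding versus DMSO baseline scored; primary screen in duplicate at 25 uM, actives followed up in concentration series.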
As for `CCc1nc(N)nc(N)c1-c1ccc(Cl)cc1`, the AC50 is 6.82 µM (active).
Regarding `Cc1cc(Cc2ccc(N)c(C)c2)ccc1N`, the compound was called inactive.
Consider `CSc1ccc(Oc2ccc(S(N)(=O)=O)cc2CN(C)C)cc1C`, for which the AC50 is 25 µM (active).
Still for that read-out and setting: the value for `COc1ccc(OC(F)(F)F)cc1CN[C@H]1CCCN[C@H]1c1ccccc1` was 8.18 µM (active).
Same read-out and setting: to `CCN(CC)CCOc1ccc(C(=C(Cl)c2ccccc2)c2ccccc2)cc1` belongs 10.2 µM (active).

The next assay concerns the target rat Serotonin Transporter (SERT), Slc6a4 (gene 25553) (UniProt P31652). Briefly: NVS_TR_rSERT: NovaScreen (NVS) Transporter Assay for rat Serotonin Transporter (SERT) (AID 2283375). Summed up:
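Using rat forebrain membrane SERT, test chemicals compete with a radioligand for 1 hour, and bound counts are taken by filter-based scintillation. Screening starts at 25 uM in duplicate, followed by concentration series for actives.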
As for `CCc1nc(N)nc(N)c1-c1ccc(Cl)cc1`, the half-maximal activity concentration (AC50) was 9.78 µM (active).
`CSc1ccc(Oc2ccc(S(N)(=O)=O)cc2CN(C)C)cc1C`: the half-maximal activity concentration (AC50) was 0.00229 µM (active).
Still for that read-out and setting: the value for `COc1ccc(OC(F)(F)F)cc1CN[C@H]1CCCN[C@H]1c1ccccc1` was 11.7 µM (active); that for `CCN(CC)CCOc1ccc(C(=C(Cl)c2ccccc2)c2ccccc2)cc1` was 7.45 µM (active).
